Here are results for 39 sequences from the OligoGym collection.
Also: reference of the scale not given here.

In one assay the target is PTBP2. The assay can be described thus: pooled miR-30 sensor sort-seq; sequence = guide strand. The conditions noted are these: shRNA.
In turn, TTAAAGTCAGATCTATTCCTAA showed a sensor-assay potency score (higher = more potent) of 0.0356.
As to TAGCTGTACAGTCTGATGTTTA, the sensor-assay potency score (higher = more potent) is -0.892.
With TTCATTTAAATTGCTAACCAAC, the sensor-assay potency score (higher = more potent) is -1.15.
For TTTAATGTATTATCTGTCTTTA, the sensor-assay potency score (higher = more potent) is -0.808.
Turning to TGAACTAGCTAGACCAGTCTGC, the sensor-assay potency score (higher = more potent) worked out at 0.184.
Sequence TTATCTTCAATACAGCACCAAA had a sensor-assay potency score (higher = more potent) of -1.15.
TAGTTCGTCAGATCCTCTCTTC displayed a sensor-assay potency score (higher = more potent) of 0.267.
Take TTTAGTTCTTTGTGATTCGAGT: the sensor-assay potency score (higher = more potent) was -0.551.
Same read-out and setting: under TTGCTAACCAACAGGACTGTAT stands -0.182; under TAACCATAGTAATAGCTGCTTC, -0.782.
Same read-out and setting: under TTAACCATAGTAATAGCTGCTT stands 0.167.

In another assay the target is PTGDR. Described as above. The conditions noted are these: shRNA.
On to TCTGCTTCTTCAGAGGTCCTGT, for which the sensor-assay potency score (higher = more potent) was 0.273.
The same measure, in the same setting: with TACAGTGAGTCACACACTGGTT the figure was -0.86; with TAGGCAGCCAGCACCACCGGGC, -0.802.
On to TAAATTTCAAAAACAACTGTAT, for which the sensor-assay potency score (higher = more potent) was -0.297.
The sequence TTTTTATGAATGTCCATCGTAT came in with a sensor-assay potency score (higher = more potent) of -0.379.
The same measure, in the same setting: with TTGATTCCTACTGACACCCTTG the figure was 0.657.
In turn, TTTAAGACTTTTAACACTGGTT came in with a sensor-assay potency score (higher = more potent) of -0.351.
For the sequence TTAGTGGAATTGCTGCACCGGC, the sensor-assay potency score (higher = more potent) was -1.14.
TACTGTTAAATCATACTCCTTG showed a sensor-assay potency score (higher = more potent) of 0.542.
In turn, TGTACTTACACATTGAAGGTAC came in with a sensor-assay potency score (higher = more potent) of 0.268.
In turn, ATTAACTGGACAATTATCCTAA returned a sensor-assay potency score (higher = more potent) of 0.137.
The sequence TATCCTAACACACCTCTCCAAA returned a sensor-assay potency score (higher = more potent) of -1.13.

A further assay has as its target PTGDS. The description is as above. To be noted: shRNA.
TTGCACATGGACAACGCCGCCT registered a sensor-assay potency score (higher = more potent) of -0.424.
In turn, TGAATTTCTCCTTTAACTCAGC gave a sensor-assay potency score (higher = more potent) of -0.751.
In the case of TTTCTCCTTTAACTCAGCCCTG, the sensor-assay potency score (higher = more potent) is -1.14.
Take TTGGGCTGCACGGAGACCTGGG: the sensor-assay potency score (higher = more potent) is -0.764.
On to TTTTTCCTGAGGAAGGTGGAGG, for which the sensor-assay potency score (higher = more potent) was -1.
As to TAGTCGGTCTCCACCACTGACA, the sensor-assay potency score (higher = more potent) is -1.34.
TTATTGTGCAGGATGAAGCCTG showed a sensor-assay potency score (higher = more potent) of -0.188.
Consider TCCGGTAGCTGTAGGAGCCGAG, for which the sensor-assay potency score (higher = more potent) is -0.81.
As to TTCTCCTTTAACTCAGCCCTGG, the sensor-assay potency score (higher = more potent) was -0.867.
For the sequence TACTGGTCGTAGTCGGTCTCCA, the sensor-assay potency score (higher = more potent) was -0.484.
The sequence AAGACAATGGTATCCTCTGTGA registered a sensor-assay potency score (higher = more potent) of -0.868.

The target of a further assay is PTGFRN. The description is as above. To be noted: shRNA.
Sequence TTTTCTTGGATTTCCTGCCAGT had a sensor-assay potency score (higher = more potent) of -0.278.
On to TTTGCTAACATCCCGAACCAGT, for which the sensor-assay potency score (higher = more potent) is -0.807.
Take TTGGAGAAGACATCCTTGCTTT: the sensor-assay potency score (higher = more potent) is -0.201.
TTAAATATAGGACCTGAGGTTT yielded a sensor-assay potency score (higher = more potent) of -1.13.
TTTTCTTTGCTAACATCCCGAA registered a sensor-assay potency score (higher = more potent) of -0.589.
